Compound activity (PubChem BioAssay)
CHX counter – counter-screen hit for Shiga toxin inhibitors, cycloheximide | cell reporter, cycloheximide protein synthesis inhibition counterscreen | 300,000 compounds, 12% hits | max response, % | AID 2314; in the data active = max response mostly above about 13%, no sharp cut-off; inactive = mostly below about 14%; note: read at 38.3 µM for the half of the compounds with a filed dose
Pf growth 96h – P. falciparum growth inhibition at 96 hours; P. falciparum luciferase reporter growth, 96 h; Potency, µM (titrated, usually from 28.7 µM), usual class: inhibitors; 320,000 compounds, 6.9% hits; AID 504834
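Compounds incubated with erythrocytes infected by luciferase-expressing P. falciparum (2% hematocrit, 0.05% parasitemia final) for 96 hours, 37 C in 5% CO2. Growth inhibition scored as decreased luciferase luminescence.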
Shiga toxin inh – inhibitors of Shiga toxin in Vero cells. AID 2315. Vero cells, Shiga toxin protein synthesis inhibition reporter. 290,000 compounds, 9.2% hits. inhibition, % at 38.7 µM; in the data active = inhibition mostly above about 28%, no sharp cut-off; inactive = mostly below about 43%
LASV entry inh – blocks Lassa virus binding to or entry into cells; 300,000 compounds, 1.2% hits; Lassa virus pseudotype entry inhibition, cell reporter; Potency, µM (series often up to 37.9 µM), hits mostly inhibitors; AID 540256; calls by dose curve; tested in HEK293 cells; note: nearly all actives have a fitted effect of over 50% in size
Marburg entry inh – blocks Marburg virus binding to or entry into cells | Marburg virus pseudotyped entry inhibition, cell reporter | Potency, µM (highest dose often 37.8 µM), usual class: inhibitors | 300,000 compounds, 1.8% hits; calls by dose curve; tested in HEK293 cells
Pf growth 48h – P. falciparum growth inhibition at 48 hours (one generation); P. falciparum luciferase growth in erythrocytes, 48 h; Potency, µM (series often up to 28.7 µM), most hits filed as inhibitors; 310,000 compounds, 5.9% hits
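Luciferase-expressing P. falciparum in infected erythrocytes (2% hematocrit, 0.1% parasitemia final) in RPMI 1640/0.5% Albumax were exposed to compound for 48 hours at 37 C, 5% CO2; growth read as luminescence.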
Hits are given with their value; 0 = inactive; ? = inconclusive; - = no result shown; + = active, no number; [ ] = dose if it differs, or a comment. In the library only some 19% were active in any assay of this set; here they are far more common. Unless noted, calls come from the whole dose curve; as a rule, active = well fitted inhibition curve with a large enough effect; inconclusive = small, poorly fitted or top-dose-only effect, or another doubt; inactive = no such curve, though single readings can be large or run the other way.

SMILES	CHX counter	Pf growth 96h	Shiga toxin inh	LASV entry inh	Marburg entry inh	Pf growth 48h
COc1ccc(/C=C2\SC(=S)N(Cc3cccnc3)C2=O)cc1C	0	?	0	0	?	?
COc1ccc(C(=O)Nc2sc3c(c2C(=O)NCc2ccco2)CCCC3)cc1OC	0	3.3µM	0	?	0	-
CCN(CCO)c1ccc(N=Cc2c(O)n(C)c(=S)[nH]c2=O)cc1	44	0	80	0	?	0
COc1cc(OC)cc(C(=O)N(CCCN2C(=O)c3cccc4cccc(c34)C2=O)c2cccc(OC)c2)c1	0	0	0	0	0	9.3µM
Cc1ccc(NC(=O)COC(=O)[C@H](C)NC(N)=O)c(C)c1	0	0	0	0	0	0
COc1ccc(-n2cc(C(=O)c3cc4ccccc4oc3=O)c(C(C)=O)n2)cc1	0	-	0	0	0	0
Cc1c(C(=O)N(C)CCCCN2CCOCC2)oc2c(F)cccc12	15.2	?	-	?	0	0
CCOC(=O)C1=C(CN2CCOCC2)NC(=O)NC1c1cc(C)ccc1C (configuration not stated)	0	-	0	0	0	0
COc1ccc(C(=O)Nc2cccc(C(C)=O)c2)cc1OC	30.2	0	0	0	?	0
CCCCCOC(=O)Cc1c(C)nc(-c2ccccc2)[nH]c1=O	0	?	0	0	0	1.9µM
CN1CCN(Cc2ccc(-c3cc4ncnc(Nc5ccc(OCc6cccc(F)c6)c(Cl)c5)c4s3)o2)CC1	-	-	-	20µM	-	-
CC1(C)CC2(CCO1)N1CC3(C)CN2CC(C)(C1)C3O (configuration not stated)	0	-	0	0	0	0
CCCCNC(=O)Cn1c(=O)n(C)c2ccccc21	0	7.38µM	0	0	?	0
CCOc1ccc(N(C)S(=O)(=O)c2ccc(C)c(C(=O)NCc3ccccc3OC)c2)cc1	-	9.3µM	-	-	-	12µM
CCOc1ccc(N2CC(NC(=O)c3ccc(S(=O)(=O)N4CCOCC4)cc3)CC2=O)cc1 (configuration not stated)	-	-	-	0	-	-
O=S(=O)(c1ccccc1)N(CC(O)CN1CCCC1)c1ccccc1 (configuration not stated)	0	0	0	?	0	0
COc1ccc(/C=N/n2cc(-c3ccc(OC)cc3)nc2N)cc1	0	?	0	0	?	?
O=[N+]([O-])c1ccccc1/C=N\N1CCN(c2ccccc2)CC1	36	0	61	-	-	0
O=C(COC(=O)C1COc2ccccc2O1)NC(=O)Nc1ccc2c(c1)OCCO2 (configuration not stated)	15	0	0	0	?	0
O=C(N/N=C/c1cccnc1)c1ccccc1OCc1ccc(Br)cc1	0	0	0	0	?	9.3µM
COc1ccc(CNC(=O)c2sc3nc4c(c(C(F)(F)F)c3c2N)CCC4)cc1	0	?	0	0	0	0
Cc1ccc(CN(C(=O)c2cccs2)C2CCS(=O)(=O)C2)cc1 (configuration not stated)	0	0	0	-	-	?
CC(c1ccccc1)n1cncc1C(=O)O (configuration not stated)	0	1.5µM	0	0	0	0
Cc1ccc(NC(=O)Nc2ccc3c(c2)CCC3)cc1C	0	0	0	-	-	0
CCCn1nnnc1SCC(=O)c1ccc2c(c1)OCCO2	36	0	74	0	0	0
SMILES	CHX counter	Pf growth 96h	Shiga toxin inh	LASV entry inh	Marburg entry inh	Pf growth 48h
Cn1c(N)c(S(=O)(=O)NCc2ccccc2Cl)c(=O)n(C)c1=O	0	0	0	0	?	?
Cc1cc(=O)oc2c3c(cc(OCC(=O)NCc4cccnc4)c12)OC(C)(C)CC3	0	?	0	-	-	?
CC1CC(C)CN(C(=O)CCCn2c(=O)c3cccn3c3cccnc32)C1 (configuration not stated)	0	12µM	0	-	-	?
CC1=C(C(=O)Nc2ccc(CC(=O)NCc3ccccc3C)cc2)SCCO1	22	?	55	-	-	0
Oc1ccc2ccccc2c1/C=N/n1cnnc1	0	0	0	0	?	0
O=C(Nc1cccc([N+](=O)[O-])c1)c1cnccn1	0	?	0	0	0	0
Cc1c(C=C2C(=O)N(C)C(=S)N(C)C2=O)c2ccccc2n1CC(=O)NCC1CCCO1 (configuration not stated)	0	11.7µM	0	0	0	?
CCOC(=O)N1CCC(N2Cc3cccc(C(=O)NCc4ccc(OC)cc4)c3C2=O)CC1	0	0	0	?	0	7.4µM
CN(C)c1ccc(C(=O)c2ccc(O)cc2O)cc1	29.2	0	53.9	0	0	0
O=C(Nc1ncn[nH]1)c1ccccc1Br	0	0	0	0	?	0
O=C(NC1CCCCC1)N1CCCC(c2nc(-c3cccs3)no2)C1 (configuration not stated)	0	0	0	?	?	0
O=C(c1nc2ccccn2c1CNCC1OCCc2ccccc21)N1CCOCC1 (configuration not stated)	0	12µM	0	0	?	0
O=C(Nc1ccc(C#Cc2ccccc2)cc1)C1CC1	44	0	51	4.6µM	2.3µM	0
COCCN1Cc2cccc(C(=O)Nc3c(C)cccc3C)c2C1=O	0	-	0	0	0	-
Cc1ccc(NC(=O)CSc2nc(O)cc(=O)n2-c2ccc(C)cc2)cc1	0	?	0	-	-	13µM
CN1CC(=O)N(CC(=O)N2N=C(c3ccc(Cl)cc3)CC2c2ccco2)C1=O (configuration not stated)	0	0	0	0	?	0
COc1ccc(C=O)cc1Cn1c(=O)n(CCC(=O)NCc2ccco2)c(=O)c2sccc21	0	0	0	?	0	0[1.15 µM]
CS(=O)(=O)n1nc(-c2cccnc2)nc1NCc1ccccc1	0	0	0	?	0	0
CCOc1cc(/C=N/O)ccc1OCc1ccc(C)cc1	27	0	+	0	0	0
O=S(=O)(Nc1nccs1)c1ccc(NCc2cc(Br)cc(Br)c2O)cc1	0	0	0	-	-	0
CC(=O)N/C(=C\c1ccccc1)C(=O)OCC(=O)NC(C)C12CC3CC(CC(C3)C1)C2 (configuration not stated)	0	?	0	0	0	0
Cc1cccc(NC(=O)Nc2cccc(F)c2)n1	52	0	79	?	0	0
Cn1cccc1-c1cc(C(=O)N/N=C/C=C/c2ccccc2)[nH]n1	0	?	0	?	?	?
COCCn1c(SCC(=O)Nc2ccc(C)cc2)nc2c(oc3ccccc32)c1=O	0	0	0	0	0	0
CC(C(=O)NCc1ccco1)n1nc(-c2ccccc2)c2cc(Cl)ccc21 (configuration not stated)	0	?	0	-	-	-
COC(=O)c1ccc(/C=C/C(=O)c2cccc(OC)c2)cc1	69.8	0	51.6	0	?	0
